According to PubChem BioAssay AID624296 (National Center for Advancing Translational Sciences (NCATS), 2012):
Hit rate of the full screen: of about 350,000 compounds, about 9,900 (2.8%) were called active. Another 15% or so got no clear call; they are omitted. Calls follow the shape of the dose curve; as a rule, active = well fitted activation curve with a large enough effect; inconclusive = small, poorly fitted or top-dose-only effect; inactive = no such curve, though single readings can be large or run the other way. The list comes from a sample in which actives are over-represented; it also holds similar structures and randomly drawn compounds.

Test: A quantitative high throughput screen for small molecules that induce DNA re-replication in MCF 10a normal breast cells. Also: nearly all actives have a fitted effect of over 50% in size. As to activity, positive = re-replication: % of control where 0% means no effect.
Conditions: MCF 10A DNA re-replication, Hoechst nuclear intensity, 48 h; series mostly up to 46.1 µM; activity, positive = re-replication: at the top concentration
Potency is read from the fitted curve at half-maximal effect.

SMILES | activity, positive = re-replication | Potency
CC(=O)Nc1ccc(-c2csc(NC(=O)Nc3ccccc3)n2)cc1 |  | 20.6 µM (active)
O=C(CSc1nnc(Nc2ccccc2F)s1)NC1CCCC1 | 13.4% (inactive) | 
NC(=O)c1c(Nc2nc3c(F)cccc3s2)sc2c1CCCC2 |  | 20.6 µM (active)
COc1cccc(/C=C/C(=O)OCC(=O)N2CCN(c3ccccc3)CC2)c1 | 5.15% (inactive) | 
CCOc1ncccc1C(=O)OCC(=O)Nc1cccc(S(=O)(=O)N2CCCCCC2)c1 | 16.2% (inactive) | 
CCN1CCN(c2cc3nc(C)n(Cc4ccccc4)c(=O)c3cc2NC(=O)c2ccccc2F)CC1 |  | 18.4 µM (active)
O=C1C=C(c2ccc(Cl)cc2)C(=O)N1Nc1ccccc1 |  | 5.8 µM (active)
CC(=O)n1cc([C@H]2C=C(C(=O)N3CCOCC3)O[C@@H](OCc3ccc(CO)cc3)C2)c2ccccc21 | -18.7% (inactive) | 
Cc1ccccc1-c1nc(C#N)c(NCc2ccco2)o1 | -0.678% (inactive) | 
CC(C)=CCc1ccc(O)c(=O)cc1C(C)C |  | 20.6 µM (active)
CC(=O)NC(=O)c1ccccc1O | -0.337% (inactive) | 
O=C(O)CCC(=O)N(Cc1cccs1)Cc1cccs1 | 1.98% (inactive) | 
COc1cccc2oc(CCc3ccccc3)cc(=O)c12 | 27.3% (inactive) | 
COc1cc2c(cc1OC)CN(C(C)C(=O)Nc1cccc(S(=O)(=O)N3CCOCC3)c1)CC2 (centres undefined) | 1.81% (inactive) | 
CCOc1cc(-c2cc(-c3ccc(NC(C)=O)cc3)nc(N)c2C#N)ccc1O |  | 18.4 µM (active)
O=C(CC1NCCNC1=O)Nc1ccc(Oc2ccccc2)cc1 (centres undefined) | -9.06% (inactive) | 
O=C(O)c1ccc(Cn2c(=S)[nH]c3cc(Cl)ccc3c2=O)cc1 | -9.11% (inactive) | 
Cc1ccc(S(=O)(=O)Cc2cc(-c3ccc(Cl)cc3)no2)cc1 | 17.2% (inactive) | 
CC[C@]12c3[nH]c4ccc(OC)cc4c3CCN1C(=O)C(CC(=O)NCc1ccco1)C[C@@H]2C(=O)N1CCN(C(=O)C2CC2)CC1 (some centres undefined) | 12.3% (inactive) | 
COc1ccc(C2=NN(C(C)=O)C(c3ccccc3)C2)cc1 (centres undefined) | 7.74% (inactive) | 
C/C(=N\NC(=O)Cc1ccc(Cl)cc1)c1ccccn1 | -8.75% (inactive) | 
NC(N)=Nc1nc(-c2ccccc2)c2cc(Cl)ccc2n1 | 18% (inactive) | 
COc1ccc(C(=O)NN(C)c2nc(-c3ccccc3)cc(C)c2S(C)(=O)=O)cc1 | 13.4% (inactive) | 
Cc1ccc(-c2nn(-c3ccccc3)cc2/C=C/C(=O)Nc2cccc(S(N)(=O)=O)c2)cc1 |  | 13 µM (active)
Cc1cc(C)c(C#N)c(SCc2[nH]nc3c2C(c2ccccc2)C(C#N)=C(N)O3)n1 (centres undefined) | -7.51% (inactive) | 
C(#CCN1CCOCC1)CCCN1CCOCC1 | -3.95% (inactive) | 

SMILES | activity, positive = re-replication | Potency
CCC1CCCCN1C(=S)NC(=O)c1ccco1 (centres undefined) | 11.7% (inactive) | 
COc1ccc(CNc2ncnc3ccccc23)cc1 | -0.72% (inactive) | 
COc1ccc(/C=C/C(=O)N2CCCC2)cc1OC | -0.699% (inactive) | 
Cc1cc(C(=O)N/N=C/c2ccccc2[N+](=O)[O-])c(C)o1 | -4.32% (inactive) | 
O=C(Nc1ccccc1N1CCCCC1)c1ccc2nccnc2c1 |  | 20.6 µM (active)
Cc1ccc(-c2csc(C(C#N)=C(O)CN3CCN(C(=O)c4ccco4)CC3)n2)cc1 | 11.7% (inactive) | 
Cc1c(C(=O)Nc2cccc(S(=O)(=O)N3CCOCC3)c2)oc2ccccc12 | 4.39% (inactive) | 
O=C(NN=Cc1ccccc1)c1ccccc1 | 2.48% (inactive) | 
O=C1NC(c2ccccc2)Cc2ccncc21 (centres undefined) | 1.31% (inactive) | 
COC(=O)CCCCCN1C(=O)NC(c2ccc(-c3ccccc3)cc2)C(C(=O)OCc2ccccc2)=C1C (centres undefined) |  | 3.26 µM (active)
O=C(NNC(=O)c1ccc(Cl)nc1)c1ccc(Br)cc1 | -31.3% (inactive) | 
CC[C@@H](C)[C@@H]1CN([C@@H](C)CN2CCC[C@H]2CN2C(N)=NC[C@H]2C(C)C)C(=N)N1CCc1ccc(Cl)c(Cl)c1 | -21.4% (inactive) | 
CC(=O)NC12CC3CC(C1)CC(C(=O)N1CCN(S(=O)(=O)c4cccs4)CC1)(C3)C2 | 5.55% (inactive) | 
Cc1ccccc1NC(=O)CSC(=O)c1ccccc1 | 17.3% (inactive) | 
Cc1ccc(S(=O)(=O)N2CCN(C(=O)COC(=O)/C=C/c3cccc(Cl)c3)CC2)c(C)c1 | 2.86% (inactive) | 
O=C(CN1C(=O)COc2ccccc21)Nc1ccc(F)cc1 |  | 20.6 µM (active)
Cn1c2ccccc2c(=O)c2c(O)cccc21 | 0.882% (inactive) | 
CC1CCCCC1NC(=O)Cn1cnc2c1c(=O)n(C)c(=O)n2C (centres undefined) | -2.1% (inactive) | 
CC(=O)N1CCc2ccc(N)cc21 | -2.27% (inactive) | 
NS(=O)(=O)c1ccc(CNC(=O)c2cccc(S(=O)(=O)N3CCc4ccccc43)c2)cc1 | 2.06% (inactive) | 
COc1ccccc1N1CCN(CC(=O)Nc2ccnn2C2CCCC2)CC1 | 2.55% (inactive) | 
CSCCC(NS(=O)(=O)c1ccc(C)cc1)C(=O)N(C)CC(=O)Nc1ccccc1Br (centres undefined) | 4.3% (inactive) | 
Cc1ccc2cc(/C=N/Nc3ccc(C(=O)O)cc3)c(Cl)nc2c1 |  | 6.51 µM (active)
O=S(=O)(Nc1ncnc2sccc12)c1cccc(F)c1 | 7.7% (inactive) | 
C=CCO/N=C(\C)c1c(O)c(C)c(-c2ccccc2)n(-c2ccccc2)c1=O | 19.9% (inactive) | 
Cc1ccc(SCC(=O)N2CCN(c3ccc(F)cc3)CC2)cc1 | -25.2% (inactive) | 

SMILES | activity, positive = re-replication | Potency
CC(NCC(=O)Nc1ccccc1C(=O)NC1CC1)c1ccccc1Cl (centres undefined) | 6.15% (inactive) | 
COc1cc(C(=O)CCc2ccc3c(c2)OCO3)cc(OC)c1OC | -18.2% (inactive) | 
Cc1ccc(-c2cc(=O)c3ccc(Cl)cc3[nH]2)cc1 | -6.12% (inactive) | 
Cc1cccc(N(CC(=O)Nc2ccc(-c3nc4ccc(C)cc4s3)cc2)S(C)(=O)=O)c1 |  | 14.6 µM (active)
COc1cc(NS(=O)(=O)c2ccc(NC(=S)NC(=O)c3ccccc3)cc2)nc(OC)n1 | -1.53% (inactive) | 
CC(=O)OCC(=O)C1(O)CCC2C3CC(C)C4=CC(=O)CCC4(C)C3C(O)CC21C (centres undefined) | -0.434% (inactive) | 
COc1ccc(/C=N/NC(=O)c2ccccc2)cc1OS(=O)(=O)c1ccccc1 |  | 20.6 µM (active)
CN(C(=O)c1cccc(NC(=O)Cc2ccc(NC(=O)C3CCN(C(=O)C4CCCCC4)CC3)cc2)c1)C1CCC1 | -2.91% (inactive) | 
COc1ccc(OC)c(/C=C/C(=O)OCC(=O)Nc2ccc3c(c2)OCCO3)c1 |  | 20.6 µM (active)
O=C(Nc1ccccc1)Nc1nc2ccccc2s1 | -1.93% (inactive) | 
O=C(N/N=C/c1sc(N2CCCCC2)nc1-c1cccs1)c1cccnc1 |  | 0.461 µM (active)
Cc1c(/C=N\NC(=O)c2cc3ccccc3o2)c2ccccc2n1C |  | 6.51 µM (active)
O=C(CNC(=O)c1n[nH]c2ccccc12)Nc1cc(Cl)ccc1Cl | 4.67% (inactive) | 
O=C(CN1C(=O)COc2ccccc21)NCCN1CCc2ccccc2C1 | 1.31% (inactive) | 
CCOC(=O)C(CO)NC(=O)C1(NC(C)=O)CCCC1 (centres undefined) | -0.0355% (inactive) | 
O=C(/C=C/c1ccco1)NC(=S)N1CCCCC1 | -8.74% (inactive) | 
CC(=O)Nc1ccc(S(=O)(=O)NCC(=O)OCC(=O)c2ccc[nH]2)cc1 | -5.01% (inactive) | 
Cc1ccc(C(=O)N/C(=C\c2cn(C)c3ccccc23)C(=O)N2CCN(C)CC2)cc1 | 0.634% (inactive) | 
O=c1nc(NO)ccn1C1CCCO1 (centres undefined) | -1.94% (inactive) | 
O=C(NCCc1ccco1)c1ccc(OCc2cn3ccccc3n2)cc1 | 3.69% (inactive) | 
CCOC(=O)C1(Cc2cccc(OC)c2)CCN(C(C)CC(C)(C)O)CC1 (centres undefined) | 0.346% (inactive) | 
CC1Cc2ccccc2N1S(=O)(=O)c1cccc(C(=O)OCC(=O)N2CCOCC2)c1 (centres undefined) | -9.4% (inactive) | 
COc1ccc(/C=N/NC(=O)Nc2ccc3nsnc3c2)c(OC)c1 |  | 13 µM (active)
COCCn1c(C)cc(C(=O)CN2c3cccc4cccc(c34)S2(=O)=O)c1C | 18.7% (inactive) | 
CC(C)CC(=O)Nc1ccc(Cc2ccncc2)cc1 | 11.8% (inactive) | 
Cc1cccc(NC(=O)c2nnn(-c3cccc(C(F)(F)F)c3)c2N)c1 | -4.01% (inactive) | 

SMILES | activity, positive = re-replication | Potency
N#Cc1ccc(Oc2ccc(C(F)(F)F)cc2NC(=O)c2ccc(F)cc2)cc1 | 4.38% (inactive) | 
CC(C)CN(Cc1c(O)ccc2c(=O)c(-c3ccccc3)coc12)CC(C)C | -5.6% (inactive) | 
Cc1cccc(C(=O)OCC(=O)NC(C)C2CC3CCC2C3)c1O (centres undefined) | -1.59% (inactive) | 
Oc1[nH]c2ccccc2c1N=Nc1c(F)c(F)c(F)c(F)c1F | 4.82% (inactive) | 
Cc1ccc(S(=O)(=O)N2CCCCC2)cc1NC(=O)CCNC(=O)c1ccccc1 | 0.791% (inactive) | 
CCOc1cc(NS(=O)(=O)c2ccc(OC)cc2)c(OCC)cc1NC(C)=O | 12.6% (inactive) | 
CCC1=Nc2cc(C(=O)NCCCN3CCOCC3)ccc2Sc2ccc(Br)cc21 | 26.8% (inactive) | 
CCCC(NCC(=O)Nc1ccccc1C(=O)NC1CC1)c1ccccc1 (centres undefined) | 8.84% (inactive) | 
CCCn1nc(NS(=O)(=O)c2ccc(F)cc2)c2cc3ccccc3nc21 | -1.72% (inactive) | 
C[C@H](CO)N1C[C@H](C)[C@H](CN(C)CC2CC2)Oc2ccc(NC(=O)CCN3CCOCC3)cc2C1=O | 0.189% (inactive) | 
CC(=O)Nc1ccc(NC(=O)COC(=O)c2ccccc2C(=O)c2ccccc2)cc1 | 20.4% (inactive) | 
CCc1sc(C(=O)N2CCN(CC(=O)Nc3cccc(F)c3)CC2)cc1C | -1.39% (inactive) | 
CC1(C)CC(=O)C=C(c2ccc(Cl)c(C(F)(F)F)c2)C1 | 84.6% (inactive) | 
Cc1ccc(CNC(=O)COc2ccc(S(=O)(=O)NC(C)C)cc2)cc1 | 6.62% (inactive) | 
Cc1ccc(-c2nc3ccccc3[nH]2)cc1NC(=O)c1sc2ccccc2c1Cl |  | 20.6 µM (active)
Cc1nn(-c2ccccc2)c(Cl)c1C(=O)Nc1ccccc1 | 0.187% (inactive) | 
Nc1cc2c(cc1Br)-c1ccc(F)cc1C2=O | 4.09% (inactive) | 
Cc1nc(-c2ccc(Cl)cc2)sc1C(=O)NN |  | 16.4 µM (active)
CC1=C(C(=O)OCc2ccccc2)C(c2ccc(C(F)(F)F)cc2)NC(=O)N1CCCCCC(=O)O (centres undefined) | -10.9% (inactive) | 
COc1ccc(C(C)(C)C)cc1NC(=O)CCN1C(=O)C2CCCCC2C1=O (centres undefined) | 21.3% (inactive) | 
O=C(NCc1ccc2c(c1)OCO2)c1ccc(Cl)s1 | 5.5% (inactive) | 
C[C@@H]1NS(=O)(=O)c2cc(Cl)ccc2O[C@@H]1c1ccccc1 | 2.32% (inactive) | 
N#Cc1c(-c2ccccc2)nc(SCc2ccc([N+](=O)[O-])cc2)[nH]c1=O | 8.55% (inactive) | 
CN(C)C(=O)CCc1ccc2c3c([nH]c2c1)[C@]1(CCC2CCCC2)[C@@H](C(=O)N2CCOCC2)C[C@H](CC(=O)NCc2ccco2)C(=O)N1CC3 | 0.547% (inactive) | 
O=C(Cc1ccc([N+](=O)[O-])cc1)NCCc1ccc2c(c1)OCO2 | 1.24% (inactive) | 
O=C(NCc1ccccc1)C1=C[C@@H](C2CCCCC2)C[C@@H](OCc2ccc(CO)cc2)O1 |  | 18.4 µM (active)
